Each structure is given as a SMILES string. Results filed as inconclusive are left out. Unmarked numbers belong to inactive results. Active and inactive are the calls of the source. Calls come from the whole dose curve; as a rule, active = well fitted inhibition curve with a large enough effect in the repeat runs; inconclusive = weak or mixed curves; inactive = flat fitted curve, though single readings scatter.
% is set by controls: 0 for no effect and ±100 for the full control effect; potency is the fitted concentration of half-maximal effect.

Voltage-gated inwardly rectifying potassium channel KCNH2 (Homo sapiens), sequence (Q12809 whole entry, looked up): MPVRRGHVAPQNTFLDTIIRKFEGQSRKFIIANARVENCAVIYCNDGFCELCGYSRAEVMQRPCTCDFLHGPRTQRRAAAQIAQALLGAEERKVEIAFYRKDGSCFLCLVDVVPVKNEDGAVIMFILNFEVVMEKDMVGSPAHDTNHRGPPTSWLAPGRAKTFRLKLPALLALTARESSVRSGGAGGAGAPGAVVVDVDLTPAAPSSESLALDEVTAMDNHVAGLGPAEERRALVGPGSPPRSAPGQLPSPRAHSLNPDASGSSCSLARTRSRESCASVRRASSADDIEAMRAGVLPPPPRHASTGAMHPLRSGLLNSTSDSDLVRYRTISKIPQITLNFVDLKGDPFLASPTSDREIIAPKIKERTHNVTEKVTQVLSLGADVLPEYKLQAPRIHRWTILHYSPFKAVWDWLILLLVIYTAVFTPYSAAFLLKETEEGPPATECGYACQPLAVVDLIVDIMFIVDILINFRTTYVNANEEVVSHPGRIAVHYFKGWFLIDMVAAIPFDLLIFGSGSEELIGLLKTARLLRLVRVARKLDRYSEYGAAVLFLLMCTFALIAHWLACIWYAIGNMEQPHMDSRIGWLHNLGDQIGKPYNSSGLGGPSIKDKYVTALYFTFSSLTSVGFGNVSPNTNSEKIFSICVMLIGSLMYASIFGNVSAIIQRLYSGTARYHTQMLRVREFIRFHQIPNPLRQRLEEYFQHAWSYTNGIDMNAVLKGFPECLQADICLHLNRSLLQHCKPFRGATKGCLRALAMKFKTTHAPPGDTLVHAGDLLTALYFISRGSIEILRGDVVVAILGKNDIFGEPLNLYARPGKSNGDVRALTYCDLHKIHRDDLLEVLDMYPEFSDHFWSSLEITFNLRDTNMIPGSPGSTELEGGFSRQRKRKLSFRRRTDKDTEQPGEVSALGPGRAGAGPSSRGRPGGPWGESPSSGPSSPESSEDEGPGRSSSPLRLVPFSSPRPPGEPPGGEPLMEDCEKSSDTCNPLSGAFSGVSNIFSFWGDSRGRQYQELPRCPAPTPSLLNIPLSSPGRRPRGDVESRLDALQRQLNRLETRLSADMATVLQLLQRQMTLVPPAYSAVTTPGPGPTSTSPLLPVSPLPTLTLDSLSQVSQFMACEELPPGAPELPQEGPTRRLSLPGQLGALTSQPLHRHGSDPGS

The target in this test is Voltage-gated inwardly rectifying potassium channel KCNH2 (Homo sapiens) (UniProt Q12809). Nature of the test: Human Ether-a-go-go-Related Gene (hERG) channel small molecule antagonists: fluorescence cell-based qHTS assay (AID 1671200).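 For activity change, negative = inhibition: hERG-expressing U2OS cells given a thallium stimulus after FluxOR II dye loading.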 Note: nearly all actives have a fitted effect of over 50% in size. Conditions: hERG-U2OS cells, FluxOR thallium flux fluorescence; series mostly up to 76.8 µM; activity change, negative = inhibition: at the top concentration. An outline of the steps:
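Read-out: thallium influx as a surrogate for potassium, tracked as fluorescence (480 nm ex/540 nm em) every second for 2 min after Stimulus Buffer addition in dye-loaded hERG-U2OS cells.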
(The hERG channel carries a current that helps repolarise heart muscle cells.)
As to `CC[C@H](c1ccc(O)cc1)[C@@H](CC)c1ccc(O)cc1`, the Potency entry is “inactive”.

In the case of `COc1cc(-c2ccc(N=C=O)c(OC)c2)ccc1N=C=O`, the “activity change, negative = inhibition” value was -0.299% [at 35.3 µM].

With `C[C@H]1[C@H]2CC[C@H]3[C@@H]4CC=C5C[C@@H](N(C)C)CC[C@]5(C)[C@H]4CC[C@]23CN1C`, the “activity change, negative = inhibition” value is -4.57% [at 35.3 µM].

With `CCCC1O[C@@H]2C[C@H]3[C@@H]4CCC5=CC(=O)C=C[C@]5(C)[C@H]4[C@@H](O)C[C@]3(C)[C@]2(C(=O)CO)O1` (some centres undefined), the Potency entry is “inactive”.

With `Cc1onc(-c2c(Cl)cccc2Cl)c1C(=O)N[C@@H]1C(=O)N2[C@@H]1SC(C)(C)[C@@H]2C(=O)O`, the “activity change, negative = inhibition” value is 3.11% [at 35.3 µM].

Regarding `C/C(=C(/OCCOc1ccc(Cl)cc1)c1ccc(Cl)cc1Cl)n1ccnc1`, the Potency is 6740 nM (active).

As for `COC(=O)C1=C(C)NC(C)=C(C(=O)OCCc2ccc(N3CCN(C(c4ccccc4)c4ccccc4)CC3)cc2)C1c1cccc([N+](=O)[O-])c1` (centres undefined), the “activity change, negative = inhibition” value is 3.35% [at 35.3 µM].

Take `CCCCCCCCOC(=O)c1ccc(O)cc1`: the “activity change, negative = inhibition” value was -4.8%.

As to `Cc1cc(O)c2ccccc2c1O`, the Potency was 3380 nM (active).

For `COc1ccc(CN2CCN(C(c3ccc(F)cc3)c3ccc(F)cc3)CC2)c(OC)c1OC`, the Potency is 674 nM (active).

On to `CCCCCCCCCCCCCCCC[N+](C)(C)CCN(Cc1ccc(OC)cc1)c1ncccn1`, for which the Potency is 338 nM (active).

Take `Oc1ccc(Cl)cc1Sc1cc(Cl)ccc1O`: the “activity change, negative = inhibition” value was -13.9% [at 35.3 µM].

Turning to `CCOC(=O)O[C@]1(C(=O)OCCl)CC[C@H]2[C@@H]3CCC4=CC(=O)C=C[C@]4(C)[C@H]3[C@@H](O)C[C@@]21C`, the “activity change, negative = inhibition” value was -15.1% [at 35.3 µM].

For `CCCCC(CC)CN=C(N)NC(N)=NCCCCCCN=C(N)NC(N)=NCC(CC)CCCC` (centres undefined), the “activity change, negative = inhibition” value was -16.6% [at 35.3 µM].

The values above are taken from PubChem BioAssay (Tox21).
